Measurements as given in PubChem BioAssay AID588344 (National Center for Advancing Translational Sciences (NCATS), 2011).
The other results are listed elsewhere or left out. Inconclusive results are not listed. Active and inactive are the calls of the source. Calls come from the whole dose curve; as a rule, active = well fitted inhibition curve with a large enough effect; inconclusive = small, poorly fitted or top-dose-only effect; inactive = flat fitted curve, though single readings scatter.

molecular target: Histone-lysine N-methyltransferase EHMT2 (Homo sapiens) (UniProt Q96KQ7); assay: qHTS Assay for Inhibitors of Histone Lysine Methyltransferase G9a: Hit Confirmation; conditions: G9a H3K9 monomethylation, AlphaScreen, 2 h; note: nearly all actives have a fitted effect of over 65% in size
Source text: Methylated lysines, on the N-terminal tails of histone proteins serve as epigenetic markers to recruit factors that can then modify local chromatin structure to lead to functional consequences. G9a and other members of the SUV39 family of the SET domain-containing superfamily of histone lysine methyltransferases (HMT) have been identified to specifically methylate Lys9 of histone H3 (H3K9). G9a catalyzes the mono- and di-methylation of H3K9 in mammalian euchromatic regions, where the resulting H3K9me2 is indicative of transcriptional repression. […] The inhibition of G9a will result in transcriptional activation and work synergistically with DNA methyltransferase and histone deacetylase inhibitors, to kill cancer cells. This qHTS assay for identification of G9a inhibitors is a chemiluminescence based AlphaScreen (PerkinElmer). Methylation of biotinylated-histone peptide is measured through specific antibody-based detection, in conjunction with streptavidin-coated donor and anti-IgG antibody-coated acceptor beads. The method is particularly well suited for detection of inhibitors acting by the desired histone peptide competitive mechanism and is applicable to testing other HMTs. Although AlphaScreen has significant advantages with its utility in a variety of epigenetic target assays, the primary screening data provided in this deposition should be used with caution due to the prevalence of screening artifacts. An AlphaScreen counterscreen is highly recommended to be run against any putative actives to eliminate non specific artifacts. Alternatively, one can use other AlphaScreen assays in PubChem to filter out promiscuous hits. Quinn et al. A chemiluminescence-based method for identification of histone lysine methyltransferase inhibitors. Mol Biosyst 6(5): 782-8. 2010. PMID: 20567762 [2] Baell,Holloway. New substructure filters for removal of pan assay interference compounds (PAINS) from screening libraries and for their exclusion in bioassays. J Med Chem. 53(7):2719-40. 2010. PMID: 20131845 NIH Chemical Genomics Center [NCGC] NIH Molecular Libraries Probe Production Network [MLPCN] MLPCN Grant: MH084681-02 Assay Submitter (PI): Structural Genomic Consortium - Toronto, Peter Brown
To each well, 2 uL of HMT enzyme (final 20 nM) will be added using a nanoliter dispenser. The G9a- and GLP-inhibitor BIX-01294 will be used as an intraplate control, with a 16-point titration in duplicate. A Kalypsys pin-tool will be employed to transfer 23 nL of library compound solution in DMSO to each well. Following a 15 min incubation of enzyme with compounds at room temperature, 1 uL mixture of b-H3K9 peptide substrate (final 500 nM) and SAM cofactor (final 20 uM) will be added. Reactions are allowed to proceed at room temperature for 2 hours. Methylated b-H3K9 peptide product is detected with 0.5 ug/mL rabbit polyclonal anti-monomethyl histone H3K9 antibody (Abcam Inc., Cambridge, MA) and 20 ug/mL each streptavidin-coated donor and anti-rabbit IgG acceptor AlphaScreen beads. Antibody and beads will be added in a 1 uL dispense, for a final volume of 4 uL, and plates will be incubated protected from the light for 10 min at room temperature. Microplates will then be read on an EnVision multilabel plate reader using the 1,536 plate HTS AlphaScreen aperture (excitation time 80 ms, measurement time 240 ms).
Potency is the fitted concentration of half-maximal effect.

Chain of Histone-lysine N-methyltransferase EHMT2 (Homo sapiens) (Q96KQ7 913-1193 limits assumed): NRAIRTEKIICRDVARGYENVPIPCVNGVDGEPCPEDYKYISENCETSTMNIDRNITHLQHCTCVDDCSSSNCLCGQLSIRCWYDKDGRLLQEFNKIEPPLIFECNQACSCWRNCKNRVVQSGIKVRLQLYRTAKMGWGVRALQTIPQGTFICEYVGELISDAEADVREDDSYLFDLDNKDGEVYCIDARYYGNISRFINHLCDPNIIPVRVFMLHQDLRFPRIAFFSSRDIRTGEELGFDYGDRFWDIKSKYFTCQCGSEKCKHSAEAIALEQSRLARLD

Potency, active:
c1ccc(-c2nnc3n2NC(c2ccc4c(c2)OCO4)S3)cc1 (stereo unspecified) 0.178 µM
CC(NC(=O)c1ccco1)C(=O)Nc1nc(-c2ccccn2)cs1 (stereo unspecified) 7.96 µM
CCc1ccc(Nc2ncc3c(n2)CC(c2ccco2)CC3=O)cc1 (stereo unspecified) 31.6 µM
CCCCNC(=O)CSc1nc2ccc(NC(=O)CSc3nnc(N)s3)cc2s1 1.42 µM
CCn1c(SCC(=O)Nc2cccc(F)c2)nnc1-c1cc2cc(Br)ccc2o1 5.01 µM
COCCCNCC(=O)Nc1sc(C)c(C)c1C(=O)OC 31.6 µM
CCOC(=O)c1ccc(-n2c(CCC(=O)O)ccc2-c2ccccc2)cc1 31.6 µM
CCOC(=O)N1CCN(C(c2cccnc2)c2ccc3cccnc3c2O)CC1 (stereo unspecified) 0.159 µM
CCOc1ccc(NC(=O)c2c(NC(=O)Cc3ccccc3)sc3c2CCC(C)C3)cc1 (stereo unspecified) 2.57 µM
Cc1ccc(-c2cnc(NCc3ccc(C(C)C)cc3)n2C)cc1 31.6 µM
CCOC(=O)N1CCc2c(sc(NCc3cccc(F)c3)c2C(=O)Nc2ccccc2OCC)C1 4.57 µM
CCOC(=O)c1c(NC(=O)COc2cc(C)ccc2C(C)C)sc(C)c1C 5.64 µM
CCc1ccc(NC2Nc3cc(C)nn3S2)cc1 (stereo unspecified) 1.78 µM
CCOC(=O)c1ccc(NC(=O)CSc2ncccn2)cc1 0.632 µM
Cc1ccccc1C(=O)Nc1ccc(N2CCCCCC2)cc1 2.83 µM
CCOc1ccc(NC(=O)c2c(NC(=O)Cc3ccccc3)sc3c2CCCCC3)cc1 4.57 µM
